PubChem BioAssay (NCATS)
Results filed as inconclusive are left out. Entries that show only a call come without a potency. Activity calls are given as the source filed them. Calls come from the whole dose curve; as a rule, active = well fitted cell-killing curve with a large enough effect; inconclusive = small, poorly fitted or top-dose-only effect, or effect the other way; inactive = flat fitted curve, though single readings scatter.

These compounds were tested on Hek293T (assay: Primary qHTS to identify gynecologic anti-cancer compounds using libraries of approved drugs and bioactive compounds (AID 1345084; note: nearly all actives have a fitted effect of over 55% in size)). Settings: Gynecologic cancer cell panel viability, ATPlite luminescence, 48 h, control line for the selectivity index; series mostly up to 57.5 µM.
Summary of the method: (§1)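 48 h compound exposure at 37 C, 5% CO2; five-point qHTS. ATPlite luminescence readout of cell ATP.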
Potency is the fitted concentration of half-maximal effect.

Compound | Potency
O=C(Nc1ccccc1)N1CCN(c2nc(-c3ccccc3)ns2)CC1 | inactive
Cc1cc(N2CCOCC2)ccc1Nc1nc(NC2CCCCC2)c2[nH]cnc2n1 | inactive
O=C(O)CCc1nccc2c1[nH]c1ccccc12 | inactive
O=c1[nH]c2ccc(C#CCN3CCC(Cc4ccccc4)CC3)cc2[nH]1 | inactive
COC1=CC(=O)O/C1=C(/OC)[C@@H]1O[C@H]1c1ccccc1 | inactive
O=C(Nc1ccc(-c2ccnc(Nc3ccc(N4CCOCC4)cc3)n2)cc1)C1CCCN1 (centres undefined) | inactive
CCCCC1CCN(CCCN2C(=O)CCc3ccccc32)CC1 | inactive
O=C(NCc1cccs1)c1cc2nc(-c3ccco3)cc(C(F)(F)Cl)n2n1 | inactive

Each compound was assayed on JEG-3 in the same assay as above. Settings: Gynecologic cancer cell panel viability, ATPlite luminescence, 48 h; series mostly up to 57.5 µM.
Summary of the method: as §1

Compound | Potency | activity change, negative = cytotoxicity
COc1cc(OC)c2c(=O)[nH]c(-c3cc(C)c(OCCO)c(C)c3)nc2c1 | inactive | 
COc1ccc(C2=NC(c3ccc(Cl)cc3)C(c3ccc(Cl)cc3)N2C(=O)N2CCNC(=O)C2)c(OC(C)C)c1 (centres undefined) | inactive | 
CCn1c(=O)c(-c2ccc(-c3cncs3)cc2Cl)cc2cnc(Nc3ccc(N4CCN(C)CC4)cc3)nc21 | inactive | 
COC(=O)c1ccc2c(c1)[nH]c1ncnc(NCCCN3CCCCC3)c12 | inactive | 
CN1CCN(c2ccc(Nc3cc(-c4cccc(-n5ccc6cc(C7CC7)cc(F)c6c5=O)c4CO)cn(C)c3=O)nc2)CC1 | inactive | 
O=c1nc(-c2ccccn2)sc2ccccc12 | inactive | 
CNc1nc(Nc2ccc(C(=O)N3CCOCC3)cc2OC)nc2[nH]cc(Cl)c12 | inactive | 
Cn1cc(-c2ccc3c(c2)CCN3C(=O)Cc2cccc(C(F)(F)F)c2)c2c(N)ncnc21 | inactive | 
C=C1CCC2[C@](C)(CCC[C@@]2(C)C=O)[C@H]1CC/C(C)=C/CO (some centres undefined) | inactive | 
CC1(CO)CC(O)[C@]2(C(=O)O)CCC34CC3(C=CC3[C@]5(C)C(CC[C@]34C)C(C)(CO)[C@@H](O)[C@H](O)[C@@H]5O)C2C1 (some centres undefined) | inactive | 
C/C=C(/C)C(=O)O[C@@H]1C[C@@H](OC(=O)CC(C)C)C2(C)C3C(=O)C=C(C)C2C3C1(C)C (some centres undefined) | inactive | 
O=C(NCCCN1CCOCC1)c1cnn2c(-c3ccccc3)cc(-c3ccccc3)nc12 | inactive | 
Cc1cc(OCCCS(C)(=O)=O)cc(C)c1-c1cccc(COc2ccc3c(c2)OCC3CC(=O)O)c1 (centres undefined) | inactive | 
CC1=C(C(=O)OC2CCCCC2)C(c2ccc([N+](=O)[O-])cc2)C2=C(CC(C)(C)CC2=O)N1 (centres undefined) | inactive | 
CC1(C)CC[C@]2(C(=O)O[C@@H]3O[C@H](CO)[C@@H](O)[C@H](O)[C@H]3O)CC[C@]3(C)C(=CCC4[C@@]5(C)CC[C@H](O[C@@H]6O[C@H](C(=O)O)[C@H](O)[C@H](O)[C@H]6O)C(C)(C)C5CC[C@]43C)[C@@H]2C1 (some centres undefined) | inactive | 
CCN1CCN(Cc2ccc(C(=O)Nc3ccc(C)c(Oc4ccc5c(c4)CC(=O)N5)c3)cc2C(F)(F)F)CC1 | inactive | 
CC(=O)c1c(C)cc2cccc(O)c2c1O[C@@H]1O[C@H](CO)[C@@H](O)[C@H](O)[C@H]1O | inactive | 
O=C(Nc1ccc(N(Cc2ccsc2)C(=O)Cn2nnc3ccccc32)cc1)C1CC1 | inactive | 
COc1ccc(CCc2nc3cc(-c4c(C)noc4C)ccc3n2CC(C)N2CCOCC2)cc1Cl (centres undefined) | inactive | 
CNc1cccc(CCOc2ccc3c(c2)CN(CC(F)(F)F)C(=O)[C@H](CC(=O)O)C3)n1 | inactive | 
CC(C)(O)c1ccn2c(-c3ccc(F)c(-c4ccc(F)cc4C#N)c3)cnc2c1F | inactive | 
Cc1[nH]c2ccccc2c1CCNCc1ccc(/C=C/C(=O)NO)cc1 | 251 nM (active) | 
C[C@@H]1O[C@@H](O[C@H]2[C@@H]3C=CO[C@@H](O[C@@H]4O[C@H](CO)[C@@H](O)[C@H](O)[C@H]4O)[C@@H]3[C@@]3(CO)O[C@@H]23)[C@H](O)[C@H](OC(=O)/C=C/c2ccccc2)[C@H]1O | inactive | 
C=C1C(=O)OC[C@@H]1C/C=C(\C)CC1CC(C)C(=O)O1 (some centres undefined) | inactive | 
COc1ccc(S(=O)(=O)n2cnc3cc(C)c(C)cc32)cc1 | inactive | 
C[C@@H]1O[C@@H](O[C@H]2CC[C@@]3(C)C(CC[C@]4(C)C3CC=C3[C@@H]5CC(C)(C)CC[C@]5(C(=O)O[C@@H]5O[C@H](CO)[C@@H](O)[C@H](O)[C@H]5O)CC[C@]34C)[C@]2(C)CO)[C@H](O)[C@H](O[C@@H]2O[C@H](CO)[C@@H](O)[C@H](O)[C@H]2O)[C@H]1O (some centres undefined) |  | -9.27% [at 11.6 µM] (inactive)
